Screening data: PubChem, National Center for Advancing Translational Sciences (NCATS)
Only some compounds are listed: those with a hit (about 1.2% of all), similar ones and a draw of the others.
KAT2A inh – qHTS Assay for Inhibitors of GCN5L2. actives 0.21% (n = 390,000). GCN5L2 HAT assay, ThioGlo1 CoA-SH fluorescence. Potency, µM (titrated, usually from 58.9 µM), inactives show top-dose activity change, negative = inhibition, usual class: inhibitors. AID 504327, 2011. Histone acetyltransferase KAT2A (Homo sapiens), Q92830; also: potency is read from the fitted curve at half-maximal effect
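GCN5L2 (20nM final) in 50mM HEPES, 0.1mM EDTA pH 7.5, 0.01% Tween-20 was preincubated 15 min at room temperature with compound, then given ThioGlo1 (50uM), H3(1-25) peptide (75uM) and acetyl-CoA (70uM); CoA-thiol fluorescence (Ex340/Em540) was read at 0 and 20 min.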
KCNH2 3.1 block – qHTS for Inhibitors of KCHN2 3.1: Mutant qHTS | Potassium voltage-gated channel subfamily H member 2, brain isoform KCNH2 3.1 (human) | U2OS KCNH2 3.1, thallium flux FluxOr; hits give low values | activity change, % (tested at about 1.8 µM) | actives 0.95% (n = 340,000);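 active = maximum activity change below -70%; inconclusive = maximum activity change from -70% to -50%; inactive = maximum activity change above -50%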;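 also: thallium influx rate constant from kinetic fluorescence after stimulation buffer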
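Channel expression came from 3.1 mutant virus (1.77 x 10^8 /mL) applied to suspended U2OS cells for 4 h. Flux was tracked with FluxOr dye plus Red40 quencher, and kinetic rate constants normalized to controls.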
Pin1 inhibitor – qHTS Assay to Find Inhibitors of Pin1; actives 0.009% (n = 390,000); Potency, µM (series often up to 115 µM), for the others: top-dose activity, negative = inhibition, actives largely listed as inhibitors; AID 504891, 2011; Pin1 FP peptide displacement, HiFluor488, 10 min; active = well fitted inhibition curve with a large enough effect in the polarisation, with a control signal flat, not every such curve was filed as active; inconclusive = small, poorly fitted or top-dose-only effect, or effect the other way, or a change in a side signal; inactive = no such curve, though single readings can be large or run the other way; the % refers to the polarisation; also: potency is read from the fitted curve at half-maximal effect
Target sequence (Q13526 whole entry, looked up): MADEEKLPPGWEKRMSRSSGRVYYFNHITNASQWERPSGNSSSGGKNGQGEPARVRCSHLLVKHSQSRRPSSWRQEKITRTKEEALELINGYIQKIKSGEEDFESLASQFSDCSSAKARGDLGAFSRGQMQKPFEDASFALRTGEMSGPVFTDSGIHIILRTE
Tb PGK inh – qHTS Assay to Find Inhibitors of Phosphoglycerate Kinase | Phosphoglycerate kinase, glycosomal (Trypanosoma brucei brucei), P07378 | PGK/GAPDH coupled, Kinase-Glo luminescence, 60 min | Potency, µM (highest dose often 57.5 µM), for the others: at the highest dose activity change, negative = inhibition, usual class: inhibitors | actives 0.043% (n = 380,000); also: potency is read from the fitted curve at half-maximal effect; nearly all actives have a fitted effect of over 60% in size
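Recombinant glycosomal PGK reaction used 1,3-bisphosphoglycerate generated in-well by GAPDH (100nM final) in 100mM TEA pH 7.6, 5mM MgCl2, 0.01% Tween-20. After 60 minutes at room temperature, ATP was read by Kinase-Glo Plus luminescence end-point.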
KCNH2 WT inh – qHTS for Inhibitors of KCHN2 3.1: Wildtype qHTS; Voltage-gated inwardly rectifying potassium channel KCNH2 (Homo sapiens), Q12809; U2OS, BacMam KCNH2, thallium flux FluxOr; hits give low values; activity change, % at 1.84 µM; actives 0.37% (n = 340,000); AID 720551, 2013;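 active = maximum activity change below -70%; inconclusive = maximum activity change between -70% and -50%; inactive = maximum activity change above -50%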
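U2OS cells were transduced with wild-type KCNH2 virus (2.03 x 10^8 / mL) for 4 h at room temperature, then cultured overnight at 37 C. Thallium flux was read with FluxOr dye. Rate constants were normalized to DMSO controls.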
RGS4 inhibitor – Inhibitors of Regulator of G Protein Signaling (RGS) 4: qHTS. Transcreener GDP fluorescence polarization, RGS4-accelerated GTP hydrolysis. Potency, µM (titrated, usually from 114 µM), without a hit: at the highest dose activity change, negative = inhibition, actives largely listed as inhibitors. actives 0.039% (n = 390,000); also: potency is read from the fitted curve at half-maximal effect; nearly all actives have a fitted effect of over 75% in size
Target sequence (P49798 whole entry, looked up): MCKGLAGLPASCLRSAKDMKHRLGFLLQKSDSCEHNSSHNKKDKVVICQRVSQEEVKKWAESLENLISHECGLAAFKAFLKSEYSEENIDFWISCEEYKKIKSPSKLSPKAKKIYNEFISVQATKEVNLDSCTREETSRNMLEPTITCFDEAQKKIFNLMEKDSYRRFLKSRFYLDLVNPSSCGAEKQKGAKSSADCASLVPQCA
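MLSMR compounds (23 nl, pin-transferred) preincubated 10 min at room temperature with a 500nM (2x) first reagent, then RGS4 at 900nM (2x) plus Transcreener GDP mix added; fluorescence polarization (620/688 nm) read before and after 90 min at 30 °C.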
Numbers without * were called inactive; i = inactive; ? = inconclusive; . = not tested or not shown; + = active, no number; ! = a repeat was not active; [ ] = another dose, or the depositor's remark. Unless noted, calls follow the shape of the dose curve; as a rule, active = well fitted curve in the direction sought with a large enough effect; inconclusive = small, poorly fitted or top-dose-only effect, or another doubt; inactive = no such curve, though single readings can be large; an effect the other way counts as inactive or inconclusive. % is scaled to controls: 0 for no effect and ±100 for the full control effect.

SMILES	KAT2A inh	KCNH2 3.1 block	Pin1 inhibitor	Tb PGK inh	KCNH2 WT inh	RGS4 inhibitor
CCCc1nc(SCc2cccnc2)c2c(=O)n(C)c(=O)n(C)c2n1	-0.5%	-5.8	9.0%	-7.6%	14.3	-10.6%
CCOc1cccc2cc(-c3nc4sc5c(c4c(=O)[nH]3)CCC(C)C5)c(=O)oc12 (configuration not stated)	-5.4%	.	-1.9%	-0.5%	.	11.4%
Cc1cccn2cc(COc3ccc(-c4ccccc4)cc3)nc12	-11.6%	-100.7*	4.6%	-5.6%	3.7	9.3%
O=C(c1cc(-c2ccc(Br)cc2)nc2ccccc12)N1CCN(c2ccccc2O)CC1	-7.1%	-74.3*	-3.1%	6.0%	-5.3	5.8%
CCOC(=O)C1(CC2CC2)CCN(Cc2ccc(C(=O)OC)cc2)CC1	-10.2%	-34.9	-1.5%	-4.9%	38.2	31.8%
O=C(c1cccc(F)c1)N1CCC[C@@]2(CCN(Cc3nccs3)C2)C1	3.6%	.	.	.	.	.
Cc1ccc(OCC(O)CN2CCc3ccccc3C2)c(C)c1 (configuration not stated)	-3.0%	-21.6	12.5%	4.3%	14.5	14.1%
Nc1nc2c(c(=O)[nH]1)N=C(CNc1ccc(C(=O)NC(CCC(=O)O)C(=O)O)cc1)CN2 (configuration not stated)	-6.9%	.	.	.	.	i
Cc1ccc(CS(=O)(=O)CCC(=O)NCc2ccccc2Cl)cc1	-8.0%	-72.6*	-8.3%	-0.1%	-1.0	-10.2%[56.9 µM]
CCN1C(=O)/C(=C/C=C2\C=CN(CC)c3ccccc32)SC1=S	1.2%	6.7	-0.2%	-18.5%	-0.1	-25.8%
CC1(COc2ccc(CC3SC(=O)NC3=O)cc2)CCCCC1 (configuration not stated)	25.1µM*!	.	.	.	.	.
COC(=O)c1cc2sc(C)cc2n1Cc1ccc(Br)cc1F	-2.4%	.	-4.1%	.	.	21.7%
COCCCN(C(=S)Nc1cc(C)cc(C)c1)C(C)c1ccncc1 (configuration not stated)	-5.3%	-72.1*	-0.7%	-8.2%	-1.6	11.6%
N#Cc1cnn(-c2cccc(Cl)c2)c1N	-1.3%	-86.4*	-0.2%	1.5%	-4.5	-1.1%
Cc1ccc(-c2cc(C(=O)N3CCN(c4ncccn4)CC3)c3ccccc3n2)cc1	-5.8%	-71.0*	?	6.2%	-7.3	37.5%
COc1ccc(OC)c(N2C(=O)[C@@H]3C(c4ccccc4Cl)=NO[C@@H]3C2=O)c1	-27.1%	-0.5	.	12.6µM*	-6.7	-8.6%[11.4 µM]
S=c1nc(-c2ccc(Cl)cc2)[nH][nH]1	-7.1%	-6.5	0.8%	i	-0.3	?
Cc1cc(/C=C\c2ccccc2)nc2ccccc12	-10.3%	-188.7*	?	-3.1%	-28.0	17.1%
COC(=O)C(Cc1ccccc1)NC(=O)CCCC(=O)NCc1cccc(OC)c1 (configuration not stated)	-8.8%	-2.1	2.3%	i	-70.0*	-7.8%
COC(=O)c1ccc(NC(=O)COC(=O)CSc2nc(C)cc(C)n2)cc1	0.708µM*	6.3	1.4%	3.1%	-26.8	-2.2%
COc1ccc(-c2nc3sc(CCNS(=O)(=O)c4ccccc4)c(C)n3n2)cc1	-6.1%	.	-5.2%	-2.0%	.	9.9%
CCOC(=O)C1(CCc2ccccc2)CCN(Cc2ccc(C(=O)OC)cc2)CC1	-15.2%	-113.8*	-0.1%	i	-107.8*	10.9%
Cc1[nH]c2ccccc2c1/C=N/NC(=O)c1ccccc1	1.5%	0.4	2.7%	-7.0%	-6.7	-4.9%
COc1ccc(OC)c(CN2CCC(CO)(CCOc3ccccc3)CC2)c1	-5.3%	-75.3*	-1.1%	-7.0%	69.3	-40.4%
COc1cc(NS(=O)(=O)c2ccc([N+](=O)[O-])cc2)c2ncccc2c1	.	.	-9.4%	.	.	.
SMILES	KAT2A inh	KCNH2 3.1 block	Pin1 inhibitor	Tb PGK inh	KCNH2 WT inh	RGS4 inhibitor
CN1CCCN(C(c2ccccc2)c2ccc(Cl)cc2)CC1 (configuration not stated)	-0.7%	-98.5*	-4.5%	-3.5%	-21.7	-20.1%
CC(C)C[C@H]1CN=C(N(C)C)N1CCc1cccc(F)c1	-7.5%	-107.2*	-4.7%	-5.7%	9.5	19.4%
N#CC(CCc1ccccc1[N+](=O)[O-])(CCc1ccccc1[N+](=O)[O-])C(N)=O	.	-121.0*	5.8%	0.1%	?	-6.6%
COc1cccc(C2C(C#N)=C(N)OC(C(C)(C)C)=C2C#N)c1 (configuration not stated)	-6.1%	-189.2*	1.0%	-3.9%	-3.6	-27.9%
CCOc1ccc(N2CC(O)(c3cccs3)[N+]3=C2CCCC3)cc1 (configuration not stated)	-1.6%	-102.2*	-1.5%	-2.0%	?	-11.6%
CCN1CCN(c2ccc(S(=O)(=O)N3CCCCC3)cc2NC(=O)COc2ccc(F)cc2Cl)CC1	-14.6%	-79.9*	-2.2%	-2.2%	-1.1	13.7%
COC(=O)c1c(NC(=O)CCCOc2ccc(C)cc2)sc2c1C(C(=O)OC)CC2 (configuration not stated)	?	.	25.7%	-7.7%	.	?
OC(COc1ccc(Cl)cc1Cl)CN1CCc2ccccc2C1 (configuration not stated)	-5.9%	-72.0*	-11.4%	-7.2%	15.9	6.4%
Cc1cc(C)c(CN2CCC(CO)(CCOc3ccccc3)CC2)cc1C	-14.9%	-111.0*	2.8%	2.2%	-35.2	41.4%
Cc1ccc(S(=O)(=O)N(C)Cc2ccc(C(=O)N/N=C/c3ccc(OC(F)F)cc3)cc2)cc1	-2.9%	-108.9*	-0.6%	i	?	-22.2%
COc1cccc(O)c1CN1CCC(C(=O)Nc2ccc(-c3cccc(C)c3)cc2)CC1	-9.7%	-99.2*	-2.8%	-9.3%	-42.2	7.3%
CCNc1ncc2nc(CCc3ccccc3)c(=O)n(C)c2n1	-23.0%	.	.	.	.	.
O=c1[nH]c2ccccc2n1C1CCCCC1	-2.7%	2.8	4.1%	17.9%	-84.1*	-13.4%
O=c1c2c([N+](=O)[O-])cc([N+](=O)[O-])cc2sn1Cc1ccccc1	1.26µM*	-10.9	0.5%	-4.6%	-4.8	-139.3%
COc1ccccc1NC(=O)CN1CCCCC1	-3.4%	8.7	-2.5%	-6.8%	-2.8	-23.3%
